12-hLO inh: blocks human 12-lipoxygenase activity. P18054. purified 12-hLO, xylenol orange hydroperoxide absorbance. Potency, µM (top dose mostly 57.1 µM), without a hit: at the top dose activity change, negative = inhibition, hits mostly inhibitors. 150,000 tested, 0.12% active. AID 1452; note: potency is the fitted concentration of half-maximal effect; nearly all actives have a fitted effect of over 55% in size
Target sequence (P18054 whole entry, looked up): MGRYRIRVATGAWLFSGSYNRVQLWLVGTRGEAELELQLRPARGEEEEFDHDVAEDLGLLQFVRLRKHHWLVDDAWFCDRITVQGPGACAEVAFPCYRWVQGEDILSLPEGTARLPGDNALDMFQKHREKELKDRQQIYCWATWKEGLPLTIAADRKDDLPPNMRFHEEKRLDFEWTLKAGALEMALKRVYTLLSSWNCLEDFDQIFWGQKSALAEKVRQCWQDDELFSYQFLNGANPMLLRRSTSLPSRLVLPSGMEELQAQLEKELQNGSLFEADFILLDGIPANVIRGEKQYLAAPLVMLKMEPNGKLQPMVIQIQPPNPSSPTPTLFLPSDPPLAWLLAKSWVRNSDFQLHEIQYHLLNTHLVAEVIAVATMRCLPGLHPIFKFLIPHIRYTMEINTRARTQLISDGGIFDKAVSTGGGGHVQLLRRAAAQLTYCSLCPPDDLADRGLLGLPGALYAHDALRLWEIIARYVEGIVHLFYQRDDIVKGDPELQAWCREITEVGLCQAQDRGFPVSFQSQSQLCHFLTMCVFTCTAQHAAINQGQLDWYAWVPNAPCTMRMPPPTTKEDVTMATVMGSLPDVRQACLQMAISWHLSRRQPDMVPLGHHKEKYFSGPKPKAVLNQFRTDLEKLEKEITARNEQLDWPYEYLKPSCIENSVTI
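Purified human 12hLO (150 nM), preincubated 15 min with compound, then 40 uM arachidonic acid for 30 min, room temperature, Hepes pH 7.0 with 0.01% Triton X-100. Hydroperoxide detected by ferrous iron/xylenol orange; 573/405 nm absorbance ratio gives reaction progress.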
IMPase cell inh: IMPase inhibition in cells. P97697. 120,000 tested, under 10 active. inhibition (IP1 accumulation), % at 46.1 µM. CHO-M1 cells, IP1 accumulation, HTRF TR-FRET ratio; active = well fitted curve in the direction sought with a large enough effect in the signal ratio, not every such curve was filed as active; inconclusive = small, poorly fitted or top-dose-only effect, or a change in a side signal; inactive = no such curve, though single readings can be large or run the other way; the % refers to the signal ratio;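 note: cells stimulated with carbachol in lithium chloride buffer; plate controls were DMSO basal wells for no effect and reference inhibitor wells for full effect; higher means more IMPase inhibition seen as more IP1 and lower FRET ratio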
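Carbachol-driven Gq signalling in CHO-M1 cells (2000/well) generates IP1. Compounds that block IMPase raise IP1 and so reduce the FRET signal from Eu-anti-IP1 and d2-IP1 after a 10 min room-temperature lysis.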
15-hLO-2 inh: blocks human 15-lipoxygenase 2 activity | O15296 | purified 15hLO-2, xylenol orange hydroperoxide absorbance | Potency, µM (titrated, usually from 57.1 µM), for inactives: at the highest dose activity change, negative = inhibition, actives largely listed as inhibitors | 110,000 tested, 0.56% active | AID 881; note: potency is the fitted concentration of half-maximal effect; nearly all actives have a fitted effect of over 60% in size
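Enzyme 50 nM, AA 45 uM, 25 mM Hepes pH 7.5 + 0.01% Triton X-100; cpd preinc 15 min RT, rxn 90 min RT; stop/detect with 200 uM XO + 300 uM Fe(II) in 50 mM H2SO4, 30 min; A573/A405.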
PNC assembly inh: inhibitors of perinucleolar compartment assembly | PC3M PTB-GFP, PNC prevalence imaging, 16 h; active compounds read low | activity change (PNC), negative = inhibition, % at 10 µM | 140,000 tested, 3.1% active;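 active = readout at or below -70, meaning at least 70% loss of cells showing the perinucleolar compartment, a nuclear body marking cancer cells; inconclusive = readout between -30 and a set limit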;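 note: plate controls were DMSO wells for no effect and camptothecin positive control wells for full effect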
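Compounds are pinned in duplicate onto adhered PC3M cells stably expressing GFP-tagged PTB and incubated 16 h at 37 C. Cells are then fixed, nuclei stained with Hoechst, and PNC-positive cells counted.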
The depositor's hits bear a star; ? = inconclusive; / = no result shown; [ ] = remark or other dose. A selection: hits, their analogues and other compounds. The true share with any hit is near 3%. Unless noted, calls come from the whole dose curve; as a rule, active = well fitted curve in the direction sought with a large enough effect; inconclusive = small, poorly fitted or top-dose-only effect, or another doubt; inactive = no such curve, though single readings can be large; an effect the other way counts as inactive or inconclusive. Unless noted, % is set by controls: 0 for no effect and ±100 for the full control effect.

SMILES | 12-hLO inh | IMPase cell inh | 15-hLO-2 inh | PNC assembly inh
COC(=O)c1ccccc1NC(=O)NCC1CCCO1 (configuration not stated) | -2% | 0 | 9%[2.29 µM] | -122*
COc1ccc(-n2nc3ccccc3n2)cc1 | -7% | -2 | -8% | 14
CCOc1ccc(N(CC(=O)Nc2ccccc2C)S(=O)(=O)c2c(C)noc2C)cc1 | -4% | 10 | -6% | -88*
O=C(NCc1cccnc1)C1c2ccccc2C(=O)N1C1CCCC1 (configuration not stated) | 5% | -3 | -3% | -108*
NCCc1nnc(SCc2ccccc2F)o1 | 5% | -5 | 9% | 62
CCCOC(=O)c1c(NC(=O)C2c3ccccc3Oc3ccccc32)sc2c1CCCC2 | / | -3 | / | /
CC1CCN(CCOc2ccccc2-c2ccccc2)CC1 | -4% | / | / | -105*
O=C(NC(=S)Nc1ccccc1N1CCCC1)c1ccc(-c2cccc([N+](=O)[O-])c2)o1 | ? | -1 | 7.9µM* | 1
N[C@H]1[C@@H](C(=O)O)[C@H]2C=C[C@H]1C2 | 2%[11.4 µM] | / | -6%[11.4 µM] | /
COc1ccc(-c2nc3n(n2)C(c2ccccc2F)C(C(=O)Nc2cccnc2)=C(C)N3)cc1OC (configuration not stated) | / | 14 | / | /
COCCN(C(=O)COc1ccc(Cl)cc1)c1nnc(-c2cccnc2)s1 | -3% | ? | / | -100*
CCOc1ccc(-c2nnc3n2N=C(c2ccc(OC)cc2)CS3)cc1 | 5% | 6 | 1% | 14
O=C(O)/C=C/C(=O)NNC(=O)c1cccc(Br)c1 | -3% | 4 | / | 115
CCOC(=O)CNC=C(C(=O)OCC)C(=O)OCC | -2% | -3[1.84 µM] | 2%[11.4 µM] | -96*
Cc1ccc(Cn2c(SCCN3CCOCC3)nc3c2c(=O)n(C)c(=O)n3C)cc1 | -4% | 6 | 12% | -81*
COc1cccc(/C=C(/C#N)c2ccc(F)cc2)c1OCc1cccc(C(=O)O)c1 | 2% | / | / | -7
O=C1c2ccccc2S(=O)(=O)N1CC(O)COc1ccc(Br)cc1 (configuration not stated) | -25% | -3 | -3% | -106*
CCOc1ccccc1NC(=O)CN(c1ccc(OC)cc1)S(=O)(=O)c1c(C)noc1C | -9% | 13 | 7% | -97*
CC(=O)N1CCN(c2ccc(NCc3ccc(F)cc3)cc2)CC1 | ? | 15 | 25µM* | ?
CC1=CC(C)(C(Cl)Cl)C(C)=CC1=O (configuration not stated) | -7% | -4 | / | -100*
CCOC(=O)N1CCC(N2C(=O)c3ccccc3C2Nc2cccnc2)CC1 (configuration not stated) | 0% | -6 | -4% | -86*
Cc1ccc(S(=O)(=O)NNc2nc3ccccc3nc2C(F)(F)F)cc1 | ? | 0 | 7.9µM* | -7
O=C(Nc1ccccc1)c1cnc2n(c1=O)CCS2 | -4% | 0 | / | -119*
CC(Sc1nc(N2CCCCC2)c2c(c1C#N)CCCC2)C(=O)O (configuration not stated) | -1% | -18 | -18% | -117*
CSc1ccccc1C(=O)Nc1cccc(N(C)S(C)(=O)=O)c1 | -4% | 14 | -2% | ?
SMILES | 12-hLO inh | IMPase cell inh | 15-hLO-2 inh | PNC assembly inh
O=C(O)C(=Cc1ccc(-c2ccccc2)cc1)C(=O)O | -4%[11.4 µM] | / | -2%[11.4 µM] | /
Cc1ccc(-c2cc(C(=O)NCc3cccs3)no2)cc1 | 4% | 17 | -4% | 20
O=C(COc1ccccc1-c1ccccc1)N/N=C/c1ccc2ccccc2c1 | 1% | / | / | -116*
CCC(C)NCCOCCOc1ccc(F)cc1 (configuration not stated) | -2% | 2 | 0% | ?
CCCn1c(-c2ccc(F)cc2)n[nH]c1=S | -4% | -8 | 2% | -121*
O=C1OC(N2CCN(C/C=C/c3ccccc3)CC2)c2ccccc21 (configuration not stated) | 2% | ? | -3% | -86*
C=CCOc1c(Cl)cc(CNc2ccc(C)c(Cl)c2)cc1OC | -12% | 7 | 1% | -92*
O=S(=O)(c1ccccc1)N1CCC2(CCCN(Cc3nccs3)C2)CC1 | -2% | / | 3% | /
COCCn1c(SCC(=O)Nc2nnc(C)s2)nnc1-c1cc2ccccc2cc1O | -13% | 6 | -12% | -91*
CCOC(=O)c1sc(/N=C/c2c(C)[nH]n(-c3ccccc3)c2=O)c(C#N)c1C | -6% | -3 | -2% | -112*
CC(C)(C)OC(=O)NCCc1nnc(SCc2ccc(Cl)cc2Cl)o1 | -4% | 6 | 4% | ?
C(=N\c1nccs1)/Nc1nccs1 | 4% | 7 | -15% | 72
COc1ccc(-c2cc(-c3ccc(OC)cc3)c(C#N)c(SC)n2)cc1 | 3% | -9 | / | -100*
COc1cccc(NC(=O)N[C@@H](Cc2ccccc2)C(=O)O)c1 | -6% | ? | -4%[11.4 µM] | -19
Cc1sc2nc(C(C)C)nc(SCC(=O)N3c4ccccc4CC3C)c2c1C (configuration not stated) | -3% | / | / | -97*
Cc1ccc2nc(N3C(=O)C(O)=C(C(=O)c4cc5ccccc5o4)C3c3cccs3)sc2c1 (configuration not stated) | ? | ? | 4% | ?
Cc1cccc(C)c1OCc1n[nH]c(=S)o1 | 1% | 3 | / | 53
Nc1nc2n(n1)C(c1ccc(Cl)cc1)CC(c1ccc(F)cc1)N2 (configuration not stated) | 1% | 4 | / | -119*
C=C(C(C)=O)C(O)c1ccc2ccccc2c1 (configuration not stated) | 0% | / | / | /
CCC(=O)N1CCc2cc(S(=O)(=O)Nc3cc(C)ccc3OC)ccc21 | / | -5 | / | /
Cn1cc(-c2nc3cncnc3n(Cc3ccc(F)cc3)c2=O)c2ccccc21 | / | / | -1% | /
C=CCNc1nc(-c2ccc([N+](=O)[O-])cc2)cs1 | -2% | / | / | -114*
CC(=O)Nc1ccc2nc(C)n(Cc3ccc(Cl)cc3)c(=O)c2c1 | -5% | -8 | / | -90*
O=[N+]([O-])c1ccc(N2N=C(c3ccco3)CC2c2ccccc2)cc1 (configuration not stated) | -9% | 10 | 13µM* | 91
COc1ccc(/C=C/C(=O)c2c(C)nc3ccccn23)cc1 | 1% | 9 | 10% | 97
SMILES | 12-hLO inh | IMPase cell inh | 15-hLO-2 inh | PNC assembly inh
CCOc1ccc(NC(=S)Nc2cc(OC)c(Cl)cc2OC)cc1 | -22% | / | / | 5
CC(=O)Nc1ccc(S(=O)(=O)N(C)CC(=O)OCC(=O)Nc2cccnc2Cl)cc1 | 3% | / | / | -1
COc1ccc(C(=O)NNC(=O)c2ccccc2[N+](=O)[O-])cc1 | -2% | / | / | -89*
CCCOc1ccc(C(=O)Nc2ccc3oc(-c4ccncc4)nc3c2)cc1 | / | -12 | / | /
COc1ccc(/C=N/NC(=O)C(C)n2cnc3ccccc3c2=O)cc1 (configuration not stated) | -1% | 1 | / | -119*
CC(C)Cn1c(-c2csc3ccccc23)n[nH]c1=S | -9% | 0 | -11% | ?
Cc1ccc(S(=O)(=O)N2CCCC(C(=O)Nc3cccnc3)C2)cc1 (configuration not stated) | 0% | 9 | -1% | -15
Clc1cc(Cl)cc(Cl)c1 | -4% | / | -8% | /
COc1ccc(C2C(C(=O)O)CCC(=O)N2c2ccc(OC)cc2)cc1 (configuration not stated) | 10% | -1 | 1% | -17
CCCC(=O)Nc1cc(C(=O)O)ccc1S(=O)(=O)c1ccc(C)cc1 | 0% | / | / | -113*
Clc1ccccc1CN(Cc1ccco1)Cc1nnnn1C1CCCC1 | -23% | 2 | / | ?
COc1ccc(-c2cc(C(=O)OC(C)C(=O)Nc3c(C)n(C)n(-c4ccccc4)c3=O)c3ccccc3n2)cc1 (configuration not stated) | -1% | 3 | / | -86*
